# Measured values as given in the supplement of paper PMC8728848.
# Shown is part of a subset that was picked to be rich in the strongest signals.
# How the values were obtained:
# Experiment in all cases: glycan array binding signal (z-score within array); higher = stronger binding
# Details in all cases: glycan notation: IUPAC condensed, linker removed
# [1] = target: Fuc(a1-2)Gal(b1-4)[Fuc(a1-3)]GlcNAc(b1-3)Gal(b1-4)Glc
# Method in brief: (§1)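 Columns mapping to the same glycan were averaged after glycan names were converted to IUPAC-condensed notation. The data come from 3228 arrays in the Consortium for Functional Glycomics database, limited to those with an available protein sequence. Binding is reported as a within-array Z-score averaged across arrays of one protein sequence and across linkers.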
# [2] = target: Fuc(a1-2)[Gal(a1-3)]Gal(b1-4)GlcNAc(b1-3)Gal(b1-4)Glc
# Method in brief: as §1
# [3] = target: Fuc(a1-3)[Gal3S(b1-4)]Glc
# Method in brief: as §1
# Fuc(a1-6)GlcNAc = target: Fuc(a1-6)GlcNAc
# Method in brief: as §1
# [4] = target: Gal(b1-4)GlcNAc(b1-3)[Gal(b1-4)GlcNAc(b1-6)]Gal(b1-4)GlcNAc(b1-3)[Gal(b1-4)GlcNAc(b1-6)]Gal(b1-4)GlcNAc(b1-3)[Gal(b1-4)GlcNAc(b1-6)]Gal(b1-4)GlcNAc(b1-3)[Gal(b1-4)GlcNAc(b1-6)]Gal(b1-4)GlcNAc(b1-3)Gal(b1-4)Glc
# Method in brief: as §1
# [5] = target: Glc(b1-3)Glc(b1-3)Glc(b1-3)Glc(b1-3)Glc(b1-3)Glc(b1-3)Glc
# Method in brief: as §1
# Glc(b1-4)Glc = target: Glc(b1-4)Glc
# Method in brief: as §1
# [6] = target: Glc(b1-4)Glc(b1-4)Glc(b1-4)Glc(b1-4)Glc(b1-4)Glc(b1-4)Glc(b1-4)Glc(b1-4)Glc
# Method in brief: as §1
# [7] = target: Glc(b1-4)Glc(b1-4)Glc(b1-4)Glc(b1-4)Glc(b1-4)Glc(b1-4)Glc(b1-4)Glc(b1-4)Glc(b1-4)Glc
# Method in brief: as §1
# [8] = target: GlcNAc(a1-4)Gal(b1-3)[Fuc(a1-2)]Gal
# Method in brief: as §1
# [9] = target: Kdn(a2-3)[GalNAc(b1-4)]Gal(b1-3)GlcNAc
# Method in brief: as §1
# Man(a1-6)Man = target: Man(a1-6)Man
# Method in brief: as §1
# [10] = target: Neu5Ac(a2-3)Gal(b1-4)GlcNAc(b1-2)Man(a1-3)[Neu5Ac(a2-3)Gal(b1-4)GlcNAc(b1-2)Man(a1-6)]Man(b1-4)GlcNAc(b1-4)[Fuc(a1-6)]GlcNAc
# Method in brief: as §1
# [11] = target: Neu5Ac(a2-3)Gal(b1-4)GlcNAc6S(b1-3)Gal6S(b1-3)GlcNAc6S
# Method in brief: as §1
# [12] = target: Neu5Ac(a2-3)Gal(b1-4)[Fuc(a1-3)]GlcNAc(b1-3)Gal(b1-4)Glc
# Method in brief: as §1
# [13] = target: Neu5Ac(a2-3)Gal6S(b1-4)[Fuc(a1-3)]GlcNAc6S(b1-3)Gal(b1-4)Glc
# Method in brief: as §1
# [14] = target: Neu5Ac(a2-3)[GalNAc(b1-4)]Gal(b1-3)GalNAc(b1-4)[Neu5Ac(a2-3)]Gal(b1-4)Glc
# Method in brief: as §1
# [15] = target: Neu5Ac(a2-3)[GalNAc(b1-4)]Gal(b1-4)Glc
# Method in brief: as §1
# Neu5Ac(a2-6)Gal(b1-4)Glc = target: Neu5Ac(a2-6)Gal(b1-4)Glc
# Method in brief: as §1
# [16] = target: Neu5Ac(a2-8)Neu5Ac(a2-3)Gal(b1-3)GalNAc(b1-4)[Neu5Ac(a2-8)Neu5Ac(a2-3)]Gal(b1-4)Glc
# Method in brief: as §1
# [17] = target: Neu5Gc(a2-3)Gal(b1-3)GlcNAc(b1-3)Gal(b1-4)Glc
# Method in brief: as §1
# [18] = target: Neu5Gc(a2-3)[GalNAc(b1-4)]Gal
# Method in brief: as §1
# [19] = target: Neu5Gc(a2-6)Gal(b1-3)GlcNAc(b1-3)Gal(b1-4)Glc
# Method in brief: as §1
# [20] = target: Neu5Gc(a2-6)Gal(b1-4)GlcNAc(b1-2)Man(a1-3)[Neu5Gc(a2-6)Gal(b1-4)GlcNAc(b1-2)Man(a1-6)]Man(b1-4)GlcNAc(b1-4)GlcNAc
# Method in brief: as §1
# Neu5Gc(a2-6)GalNAc = target: Neu5Gc(a2-6)GalNAc
# Method in brief: as §1
# [21] = target: Xyl(a1-6)Glc(b1-4)[Xyl(a1-6)]Glc(b1-4)[Xyl(a1-6)]Glc(b1-4)Glc
# Method in brief: as §1
binder,measurement,setting,value
"MIC1 (Toxoplasma gondii), O00834 (protein) VGPEAYGEASHSHSPASGRYIQQMLDQRCQEIAAELCQSGLRKMCVPSSRIVARNAVGITHQNTLQWRCFDTASLLESNQENNGVNCVDDCGHTIPCPGGVHRQNSNHATRHEILSKLVEEGVQRFCSPYQASANKYCNDKFPGTIARRSKGFGNNVEVAWRCYEKASLLYSVYAECASNCGTTWYCPGGRRGTSTELDKRHYTEEEGIRQAIGSVDSPCSEVEVCLPKDENPPLCLDESGQISRT",glycan array binding signal (z-score),[1],-0.296
same,glycan array binding signal (z-score),[2],-0.253
same,glycan array binding signal (z-score),[3],-0.041
same,glycan array binding signal (z-score),Fuc(a1-6)GlcNAc,-0.287
same,glycan array binding signal (z-score),[4],-0.287
same,glycan array binding signal (z-score),[5],-0.287
same,glycan array binding signal (z-score),Glc(b1-4)Glc,-0.287
same,glycan array binding signal (z-score),[6],-0.287
same,glycan array binding signal (z-score),[7],-0.287
same,glycan array binding signal (z-score),[8],-0.299
same,glycan array binding signal (z-score),[9],-0.274
same,glycan array binding signal (z-score),Man(a1-6)Man,-0.312
same,glycan array binding signal (z-score),[10],2.46
same,glycan array binding signal (z-score),[11],4.52
same,glycan array binding signal (z-score),[12],0.087
same,glycan array binding signal (z-score),[13],2.46
same,glycan array binding signal (z-score),[14],1.29
same,glycan array binding signal (z-score),[15],2.98
same,glycan array binding signal (z-score),Neu5Ac(a2-6)Gal(b1-4)Glc,-0.342
same,glycan array binding signal (z-score),[16],-0.411
same,glycan array binding signal (z-score),[17],2.33
same,glycan array binding signal (z-score),[18],4.78
same,glycan array binding signal (z-score),[19],2.08
same,glycan array binding signal (z-score),[20],0.198
same,glycan array binding signal (z-score),Neu5Gc(a2-6)GalNAc,4.8
same,glycan array binding signal (z-score),[21],-0.287
